High-throughput results from PubChem BioAssay.
Only some compounds are listed: those with a hit (about 2.3% of all), similar ones and a draw of the others.
C diff HTS – C. difficile growth inhibitors, primary screen, HTS | Clostridium difficile clinical isolate growth, OD600, 24 h; stronger effect = lower value | growth activity, negative = inhibition, % at 16 µg/mL (by protocol) | hit rate 0.25% among 86,000 | AID 1259249, 2017;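 active = mean growth activity at or below -80% and every replicate also at or below -80%; inconclusive = mean at or below -80% but some replicate above -80%; inactive = mean growth activity above -80%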
Pf Dd2 inh – P. falciparum Dd2 growth inhibitors, primary screen, SYBR Green fluorescence, single dose replicates | 72 h; stronger effect = lower value | activity change, % at 10 µM | hit rate 2.3% among 94,000 | AID 1159554, 2015; in the data active = activity change below about -80%; inconclusive = no clear call, values can overlap the other calls
Of the large screens only hits and unclear results are named; the others gave an inactive call.

COc1ccc(S(=O)(=O)N(C)C[C@H]2OCc3ccccc3-c3c(n(C)c4ccccc34)C(=O)N([C@@H](C)CO)C[C@@H]2C)cc1	Pf Dd2 inh -86.0 (no result: C diff HTS)
COc1cccc(C#Cc2ccc([C@@H]3[C@@H](C#N)N(C(=O)C4CCCCC4)[C@H]3CO)cc2)c1	Pf Dd2 inh -91
O=C(Nc1ccc2c(c1)[C@@H]1C[C@@H](CC(=O)N3CCOCC3)O[C@H](CO)[C@@H]1O2)NC1CCCC1	none
C[C@H](CO)N1C[C@H](C)[C@H](CN(C)S(=O)(=O)c2ccc(F)cc2)Oc2cc(C#Cc3ccncc3)ccc2S1(=O)=O	Pf Dd2 inh -84.5
O=C(C[C@H]1CC[C@H](NC(=O)Nc2cc(F)ccc2F)[C@@H](CO)O1)NCc1ccccn1	none (no result: C diff HTS)
C[C@H]1CCCCO[C@H](CN(C)S(=O)(=O)c2ccc(F)cc2)[C@@H](C)CN([C@@H](C)CO)C(=O)c2cc(NC(=O)c3ccccc3)ccc2O1	none
C[C@H](CO)N1C[C@H](C)[C@@H](CN(C)C(=O)c2ccccc2)OCc2ccccc2-c2c(n(C)c3ccccc23)C1=O	none (no result: C diff HTS)
C[C@@H]1CN([C@H](C)CO)C(=O)c2cccc(NC(=O)CCCCCC(=O)Nc3ccccc3N)c2O[C@H]1CN(C)CC1CC1	none
COc1ccc(CN(C)C[C@H]2Oc3c(NC(=O)c4nc5ccccc5s4)cccc3C(=O)N([C@H](C)CO)C[C@@H]2C)cc1	none
C[C@@H]1CCCCO[C@H](CN(C)Cc2ccc(Cl)c(Cl)c2)[C@@H](C)CN([C@H](C)CO)C(=O)c2cc(NC(=O)Nc3ccc(F)cc3)ccc2O1	none (no result: C diff HTS)
Cc1ccccc1S(=O)(=O)N(C)C[C@@H]1OCc2ccccc2-c2c(n(C)c3ccccc23)C(=O)N([C@@H](C)CO)C[C@@H]1C	Pf Dd2 inh -88.9 (no result: C diff HTS)
CCCN1CCC2(CC1)CN(Cc1ccccc1OC)[C@H](CO)c1c2c2ccc(OC)cc2n1C	Pf Dd2 inh -92.1
C[C@@H]1CN([C@H](C)CO)C(=O)c2cc(NS(=O)(=O)c3ccc(Cl)cc3)ccc2O[C@@H]1CN(C)C(=O)Nc1ccc(C(F)(F)F)cc1	none (no result: C diff HTS)
C[C@@H]1CCCCO[C@H](CN(C)C(=O)Cc2ccccc2)[C@H](C)CN([C@@H](C)CO)C(=O)c2cc(NC(=O)Nc3ccc(C(F)(F)F)cc3)ccc2O1	none
C[C@@H]1CN([C@@H](C)CO)C(=O)c2cc(NC(=O)Nc3cccc4ccccc34)ccc2O[C@@H](C)CCCCO[C@H]1CN(C)C(=O)Nc1cccc2ccccc12	none (no result: C diff HTS)
C[C@H]1CN([C@@H](C)CO)C(=O)c2cc(NC(=O)NC3CCCCC3)ccc2O[C@@H]1CN(C)S(=O)(=O)c1ccccc1	none
CN1CCN(C(=O)C[C@H]2CC[C@H](NC(=O)c3ccc4c(c3)OCO4)[C@H](CO)O2)CC1	none (no result: C diff HTS)
CN1c2ccc(Br)cc2[C@H]2[C@H](CCN2C(=O)Nc2ccc(F)cc2)[C@H]1CO	none
C[C@@H]1CN([C@@H](C)CO)S(=O)(=O)c2ccc(C#Cc3ccc(F)cc3)cc2O[C@H]1CN(C)S(=O)(=O)c1ccc(F)cc1	none
C[C@@H]1CN([C@@H](C)CO)C(=O)c2c(c3ccccc3n2C)-c2ccccc2CO[C@H]1CN(C)Cc1ccc(F)cc1	none
CCCC#Cc1ccc([C@@H]2[C@H](CO)N3CCCCN(S(=O)(=O)c4ccccc4C)C[C@@H]23)cc1	C diff HTS -96
C[C@@H]1CCCCO[C@H](CN(C)Cc2ccc3c(c2)OCO3)[C@H](C)CN([C@H](C)CO)C(=O)c2cc(NC(=O)Nc3cccc4ccccc34)ccc2O1	Pf Dd2 inh -84.4
COc1ccccc1S(=O)(=O)N(C)C[C@@H]1OCc2ccccc2-c2c(n(C)c3ccccc23)C(=O)N([C@H](C)CO)C[C@H]1C	none
C[C@H]1CN([C@@H](C)CO)C(=O)Cc2cc(NS(=O)(=O)c3ccc(Cl)cc3)ccc2O[C@H]1CN(C)S(=O)(=O)c1ccc(Cl)cc1	none
Cc1ccccc1S(=O)(=O)N(C)C[C@H]1OCc2ccccc2-c2c(n(C)c3ccccc23)C(=O)N([C@H](C)CO)C[C@H]1C	Pf Dd2 inh -83.7 (no result: C diff HTS)
C[C@H](CO)N1C[C@H](C)[C@H](CN(C)Cc2ccc3c(c2)OCO3)OCCCC[C@H](C)Oc2ccc(NC(=O)Nc3cccc4ccccc34)cc2C1=O	none (no result: C diff HTS)
C[C@@H]1CN([C@@H](C)CO)C(=O)c2cc(C#Cc3cccnc3)cnc2O[C@@H]1CN(C)S(=O)(=O)c1ccccc1F	none
C[C@@H]1CN([C@H](C)CO)C(=O)c2cc(NC(=O)Nc3ccccc3)ccc2O[C@@H](C)CCCCO[C@@H]1CN(C)C(=O)Cc1ccccc1	none (no result: C diff HTS)
COc1ccc2c3c([nH]c2c1)[C@@H](CO)N(Cc1cc(F)ccc1F)CC31CCN(C(=O)CN(C)C)CC1	Pf Dd2 inh -85.5
COc1ccc2c3c([nH]c2c1)[C@H](CO)N(C(=O)C1CC1)CC31CCN(S(C)(=O)=O)CC1	none
C[C@@H]1CCCCO[C@H](CN(C)S(=O)(=O)c2ccccc2)[C@@H](C)CN([C@@H](C)CO)C(=O)c2cc(NC(=O)C3CCCCC3)ccc2O1	Pf Dd2 inh -80.4
CCCC#Cc1ccc2c(c1)O[C@H](CN(C)Cc1cccnc1)[C@@H](C)CN([C@H](C)CO)S2(=O)=O	none
C[C@H]1CN([C@@H](C)CO)C(=O)c2cccc(NC(=O)CCCCCC(=O)Nc3ccccc3N)c2O[C@@H]1CN(C)CC1CC1	none
CC(=O)N[C@@H]1CC[C@H](CCNC(=O)Nc2ccc(C(F)(F)F)cc2)O[C@H]1CO	C diff HTS -93.8
C[C@@H]1CCCCO[C@@H](CN(C)Cc2ccc(Cl)c(Cl)c2)[C@H](C)CN([C@H](C)CO)C(=O)c2cc(NC(=O)Nc3ccccc3)ccc2O1	Pf Dd2 inh -82.6
COCC(=O)N1CC2(C1)CN(Cc1cc(F)ccc1F)[C@H](CO)c1c2c2ccc(OC)cc2n1C	none
C[C@@H]1CN([C@H](C)CO)C(=O)c2cc(NS(=O)(=O)c3ccc(Cl)cc3)ccc2O[C@@H]1CN(C)S(=O)(=O)c1ccc(F)cc1	none
C[C@@H]1CN([C@H](C)CO)C(=O)c2cc(NC(=O)Nc3ccc4c(c3)OCO4)ccc2O[C@@H](C)CCCCO[C@H]1CN(C)S(C)(=O)=O	none
CCCN(C)C[C@H]1OCCCC[C@@H](C)Oc2ccc(NS(=O)(=O)c3cccs3)cc2C(=O)N([C@H](C)CO)C[C@@H]1C	Pf Dd2 inh -86
C[C@@H]1CN([C@@H](C)CO)C(=O)Cc2cc(NC(=O)Nc3ccc4c(c3)OCO4)ccc2O[C@H]1CN(C)Cc1ccc(Oc2ccccc2)cc1	Pf Dd2 inh -80.7
O=C(O)C[C@H]1C[C@H]2c3cc(NS(=O)(=O)c4ccccc4)ccc3O[C@H]2[C@H](CO)O1	none
COCC(=O)N1C[C@@H](C)[C@H](OC)CN(C)C(=O)c2ccc(NC(=O)C3CCC3)cc2OC[C@@H]1C	none (no result: C diff HTS)
O=C(C[C@H]1CC[C@@H]2[C@H](COC[C@H](O)CN2CC2CCCCC2)O1)NCc1ccc(Cl)cc1	none (no result: C diff HTS)
COc1ccc2c3c([nH]c2c1)[C@H](CO)N(Cc1cc(F)ccc1F)CC31CN(C(=O)CN(C)C)C1	Pf Dd2 inh inconclusive
C[C@@H]1CCCCO[C@H](CN(C)Cc2ccc3c(c2)OCO3)[C@@H](C)CN([C@H](C)CO)C(=O)c2cc(NC(=O)Nc3cccc4ccccc34)ccc2O1	none (no result: C diff HTS)
CO[C@@H]1CN(C)C(=O)c2ccc(NC(=O)c3cc(C)on3)cc2OC[C@@H](C)N(CC2CC2)C[C@@H]1C	none (no result: C diff HTS)
